The values below come from PubChem BioAssay (Tox21).

Records with an inconclusive call do not appear. Where a call stands in place of a potency, no number is given. Active and inactive are the calls of the source. Unless noted, calls come from the whole dose curve; as a rule, active = well fitted curve in the direction sought with a large enough effect in the repeat runs; inconclusive = weak or mixed curves; inactive = no such curve, though single readings can be large; an effect the other way counts as inactive or inconclusive.

Test system in one assay: not listed separately
Description: qHTS assay to identify small molecule antagonists of the peroxisome proliferator-activated receptor delta (PPARd) signaling pathway - cell viability counter screen (AID 743213). Note: nearly all actives have a fitted effect of over 50% in size. The note with it: PPARd-bla HEK293H viability, CellTiter-Glo luminescence, 17 h; series mostly up to 62 µM. The essentials: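 HEK293H PPARd UAS-bla cells, 5 h pre-incubation, compound + L165041 300 nM final, 17 h 37 C; B/G FRET substrate 2 h RT; then CellTiter-Glo 30 min RT, luminescence.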
Turning to `CC/C=C\CCOC(=O)C(C)C`, the Potency entry is “inactive”.
Regarding `COc1ccc(S(=O)(=O)Nc2nnc(CC(C)C)s2)cc1`, the Potency entry was “inactive”.
As for `CC1=NN(c2cc(Cl)c(S(=O)(=O)O)cc2Cl)C(=O)C1N=Nc1ccc(S(=O)(=O)O)cc1` (stereo not drawn), the Potency entry was “inactive”.
Take `COc1ccc2nc(NC(=O)Nc3ccccc3)sc2c1`: the Potency entry was “inactive”.
Same read-out and setting: as for `CC(=O)Oc1cc(C(C)C)c(OCCN(C)C)cc1C`, the entry is “inactive”; as for `CC1(C)O[C@@H]2C[C@H]3[C@@H]4CCC5=CC(=O)CC[C@]5(C)[C@@]4(F)[C@@H](O)C[C@]3(C)[C@]2(C(=O)CCl)O1`, “inactive”; as for `Clc1cccc(-c2cc(Cl)cc(Cl)c2)c1`, “inactive”.
Regarding `CCCCCCOc1ccc(N)cc1`, the Potency result is “inactive”.
Still for that read-out and setting: as for `CCOc1ccccc1N`, the entry is “inactive”; as for `OCCN(CCO)CCN(CCO)CCO`, “inactive”.
For `CCCCC1CCC(=O)O1` (stereo not drawn), the Potency result was “inactive”.
On the same count and under the same terms, for `CCOc1ccc2nc(N)sc2c1` the value was “inactive”; for `O=CCCc1ccccc1`, “inactive”; for `CC1=C(CC(=O)O)c2cc(F)ccc2/C1=C\c1ccc(S(C)(=O)=O)cc1`, “inactive”.
Same read-out and setting: as for `CCCCCCn1c(=O)c2c(ncn2C)n(C)c1=O`, the entry is “inactive”.
With `O=C1CCN(c2ccccc2)N1`, the Potency result was “inactive”.

A further assay deals with Peroxisome proliferator-activated receptor delta (Homo sapiens) (UniProt Q03181). Description: qHTS assay to identify small molecule antagonists of the peroxisome proliferator-activated receptor delta (PPARd) signaling pathway (AID 743215; active = well fitted inhibition curve with a large enough effect in the signal ratio in the repeat runs, not every such curve was filed as active; the % refers to the signal ratio;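 note: cells stimulated with agonist L165041 at 300 nM final during compound exposure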). The note with it: HEK293H PPARd-UAS-bla, beta-lactamase FRET ratio, antagonist, 17 h; series mostly up to 62 µM. The essentials: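 With L165041 present at 300 nM final, compounds were incubated 17 h at 37 C on PPARd UAS-bla HEK293H cells. A FRET-based beta-lactamase substrate was then applied for 2 h at room temperature and fluorescence intensity recorded.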
Chain of Peroxisome proliferator-activated receptor delta (Homo sapiens) (Q03181 whole entry, looked up): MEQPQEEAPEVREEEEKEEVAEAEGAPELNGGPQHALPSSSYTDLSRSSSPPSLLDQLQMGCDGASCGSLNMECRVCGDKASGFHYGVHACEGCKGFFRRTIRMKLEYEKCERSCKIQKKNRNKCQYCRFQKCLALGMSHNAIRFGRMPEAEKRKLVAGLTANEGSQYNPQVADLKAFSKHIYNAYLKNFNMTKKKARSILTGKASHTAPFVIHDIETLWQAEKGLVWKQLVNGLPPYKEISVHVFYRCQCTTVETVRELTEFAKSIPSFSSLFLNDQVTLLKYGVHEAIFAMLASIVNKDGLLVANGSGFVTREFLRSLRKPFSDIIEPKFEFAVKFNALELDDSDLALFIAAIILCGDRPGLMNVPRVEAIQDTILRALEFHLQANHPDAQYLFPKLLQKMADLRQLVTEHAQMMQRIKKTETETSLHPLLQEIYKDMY
In general terms: In qHTS, concentration-response curves come from the screen itself.
As to `CN(C)C(=O)NC1(c2ccccc2)CCN(CCC[C@]2(c3ccc(Cl)c(Cl)c3)CCCN(C(=O)c3ccccc3)C2)CC1`, the outcome was inactive.
Take `CN1CCN(C2=Nc3ccccc3Oc3ccc(Cl)cc32)CC1`: the result was inactive.
`CCCCCCCCCCCCCCCCOP(=O)([O-])OCC[N+](C)(C)C`: the outcome was inactive.
As for `CC(C)=CCCC(C)CCOC=O` (stereo not drawn), the result was inactive.
As for `CCN(CC)CCOc1ccc(Cc2ccccc2)cc1`, the outcome was inactive.
On the same count and under the same terms, as for `C=CCCC=C`, the entry is “inactive”; as for `CCCCCCCCc1ccc(S(=O)(=O)O)cc1`, “inactive”; as for `CC(=O)Nc1ccc(C)c(Cl)c1`, “inactive”.
Still for that read-out and setting: as for `OCC(CBr)(CBr)CBr`, the entry is “inactive”; as for `COc1cc(Cl)ccc1Cl`, “inactive”.
`COc1cc2c(cc1N)oc1ccccc12`: the result was inactive.
As to `Cc1nc(N)nc(N)c1-c1ccc(Cl)c(Cl)c1`, the result was inactive.

The target of a further assay is Bile acid receptor (Homo sapiens) (UniProt Q96RI1). Description: qHTS assay to identify small molecule antagonists of the farnesoid-X-receptor (FXR) signaling pathway (AID 743217; active = well fitted inhibition curve with a large enough effect in the signal ratio in the repeat runs, not every such curve was filed as active; the % refers to the signal ratio). Particulars: HEK293T FXR-UAS-bla, beta-lactamase ratio, CDCA-stimulated, 16 h; series mostly up to 62.6 µM. The essentials: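 In this cell-based antagonist screen, inhibition of CDCA-driven (50 uM final) UAS-beta-lactamase expression in HEK 293T cells was measured by FRET fluorescence following 16 h compound exposure at 37 °C.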
Chain of Bile acid receptor (Homo sapiens) (Q96RI1 whole entry, looked up): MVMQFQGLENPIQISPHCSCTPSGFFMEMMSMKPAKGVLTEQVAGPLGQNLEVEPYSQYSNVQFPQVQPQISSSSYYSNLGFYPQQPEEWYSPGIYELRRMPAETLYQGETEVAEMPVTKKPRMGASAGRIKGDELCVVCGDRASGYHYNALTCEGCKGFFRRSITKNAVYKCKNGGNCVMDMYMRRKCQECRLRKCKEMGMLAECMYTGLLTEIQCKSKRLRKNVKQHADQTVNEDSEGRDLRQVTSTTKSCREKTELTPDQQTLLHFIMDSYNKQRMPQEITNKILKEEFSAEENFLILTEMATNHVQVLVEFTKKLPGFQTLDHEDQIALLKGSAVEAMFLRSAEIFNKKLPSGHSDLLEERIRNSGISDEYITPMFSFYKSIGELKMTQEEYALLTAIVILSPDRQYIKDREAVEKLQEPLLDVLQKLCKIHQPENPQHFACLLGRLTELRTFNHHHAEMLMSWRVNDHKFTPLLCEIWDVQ
As for `CCC(=O)c1ccc2c(c1)N(CCCN(C)C)c1ccccc1S2`, the result was inactive.
The same measure, in the same setting: as for `C=CCCC=C`, the entry is “inactive”; as for `O=Cc1ccc(O)c(O)c1O`, “inactive”.

Test system in a further assay: not listed separately
Description: qHTS assay to identify small molecule agonists of the farnesoid-X-receptor (FXR) signaling pathway - cell viability counter screen (AID 743218). Note: nearly all actives have a fitted effect of over 45% in size. Note: potency is the fitted concentration of half-maximal effect. The note with it: FXR-bla HEK293T viability, CellTiter-Glo luminescence, 16 h; series mostly up to 62.6 µM. The method in brief:
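After 16 h at 37 C with test compounds, FXR-bla HEK 293T cells were given LiveBLAzer B/G substrate for 2 h at RT and then CellTiter-Glo; luminescence was taken after 30 min.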
Regarding `CN(C)C(=O)NC1(c2ccccc2)CCN(CCC[C@]2(c3ccc(Cl)c(Cl)c3)CCCN(C(=O)c3ccccc3)C2)CC1`, the Potency was 11.7 µM (active).
With `CC(=O)Oc1cc(C(C)C)c(OCCN(C)C)cc1C`, the Potency result was “inactive”.
On to `CCCCCCCCCCCCOCCOS(=O)(=O)O`, for which the Potency result is “inactive”.
Turning to `CCOc1ccc(NC(N)=O)cc1`, the Potency entry is “inactive”.
Take `CC(C)=CCCC(C)CCOC=O` (stereo not drawn): the Potency entry was “inactive”.
As for `O=C(O)c1ccccc1Nc1cc(Cl)ccc1C(=O)O`, the Potency result was “inactive”.
As for `Cc1cc2nc(N)sc2cc1C`, the Potency entry was “inactive”.
In the case of `CCCCOc1cc(C(=O)NCCN(CC)CC)c2ccccc2n1`, the Potency entry is “inactive”.
On the same count and under the same terms, for `CCCCC1CCC(=O)O1` (stereo not drawn) the value was “inactive”.
The same measure, in the same setting: for `O=Cc1ccc(O)c(O)c1O` the value was “inactive”.
Take `CCOc1ccc2nc(N)sc2c1`: the Potency entry was “inactive”.
On the same count and under the same terms, as for `OCC(CBr)(CBr)CBr`, the entry is “inactive”.
In the case of `CC1=C(CC(=O)O)c2cc(F)ccc2/C1=C\c1ccc(S(C)(=O)=O)cc1`, the Potency entry is “inactive”.
On to `CC(C)NC[C@@H](O)COc1cccc2ccccc12`, for which the Potency entry is “inactive”.
`COc1ccc(Nc2ccc(OC)cc2)cc1`: the Potency result was “inactive”.

The target of a further assay is Bile acid receptor (Homo sapiens) (UniProt Q96RI1). Description: qHTS assay to identify small molecule agonists of the farnesoid-X-receptor (FXR) signaling pathway (AID 743220; active = well fitted activation curve with a large enough effect in the signal ratio in the repeat runs, not every such curve was filed as active; the % refers to the signal ratio). The note with it: HEK293T FXR-UAS-bla, beta-lactamase FRET ratio, 16 h; series mostly up to 62.6 µM. The method in brief: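 Beta-lactamase reporter under UAS control in GeneBLAzer FXR HEK 293T cells (5000/well) measured with LiveBLAzer FRET substrate after 2 h at room temperature. Compound exposure lasted 16 h at 37C.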
In the case of `CC(C)c1ccccc1`, the result was inactive.
Consider `CCOc1ccc(NC(N)=O)cc1`, for which the outcome was inactive.
Regarding `CCC(=O)c1ccc2c(c1)N(CCCN(C)C)c1ccccc1S2`, the outcome was inactive.
Regarding `CC(C)=CCCC(C)CCOC=O` (stereo not drawn), the result was inactive.
Same read-out and setting: for `CCCCCCOc1ccc(N)cc1` the value was “inactive”; for `Cc1cc2nc(N)sc2cc1C`, “inactive”; for `C=CCCC=C`, “inactive”.
Turning to `CCCCCCCCc1ccc(S(=O)(=O)O)cc1`, the result was inactive.
Turning to `O=Cc1ccc(O)c(O)c1O`, the outcome was inactive.
Turning to `CC(=O)Nc1ccc(C)c(Cl)c1`, the outcome was inactive.
For `CC(C)NC[C@@H](O)COc1cccc2ccccc12`, the result was inactive.
On the same count and under the same terms, as for `O=C1CCN(c2ccccc2)N1`, the entry is “inactive”; as for `COc1cc2c(cc1N)oc1ccccc12`, “inactive”.
Regarding `Cc1nc(N)nc(N)c1-c1ccc(Cl)c(Cl)c1`, the result was inactive.
Turning to `COc1ccc(Nc2ccc(OC)cc2)cc1`, the result was inactive.

Test system in the next assay: not listed separately
Description: qHTS assay to identify small molecule antagonists of the farnesoid-X-receptor (FXR) signaling pathway - cell viability counter screen (AID 743221; active = well fitted cell-killing curve with a large enough effect in the repeat runs, not every such curve was filed as active; note: nearly all actives have a fitted effect of over 50% in size). Particulars: FXR-bla HEK293T viability, CellTiter-Glo luminescence, 16 h; series mostly up to 62.6 µM. The method in brief:
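In GeneBLAzer FXR-UAS-bla HEK 293T cells stimulated with 50 uM chenodeoxycholic acid (final), compounds acted for 16 h at 37 C. Viability was assessed afterwards by CellTiter-Glo luminescence.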
Consider `CC/C=C\CCOC(=O)C(C)C`, for which the outcome was inactive.
As to `CN(C)C(=O)NC1(c2ccccc2)CCN(CCC[C@]2(c3ccc(Cl)c(Cl)c3)CCCN(C(=O)c3ccccc3)C2)CC1`, the compound was called inactive.
For the compound `COc1ccc(S(=O)(=O)Nc2nnc(CC(C)C)s2)cc1`, the call was inactive.
In the case of `CC1=NN(c2cc(Cl)c(S(=O)(=O)O)cc2Cl)C(=O)C1N=Nc1ccc(S(=O)(=O)O)cc1` (stereo not drawn), the compound was called inactive.
Consider `COc1ccc2nc(NC(=O)Nc3ccccc3)sc2c1`, for which the compound was called inactive.
As for `CCCCCCCCCCCCCCCCOP(=O)([O-])OCC[N+](C)(C)C`, the result was inactive.
Take `CCCCC(=O)O[C@]1(C(=O)CO)[C@H](C)C[C@H]2[C@@H]3CCC4=CC(=O)C=C[C@]4(C)[C@@]3(F)[C@@H](O)C[C@@]21C`: the call was inactive.
Take `CC(C)c1ccccc1`: the outcome was inactive.
Same read-out and setting: as for `CCOc1ccc(NC(N)=O)cc1`, the entry is “inactive”.
For `CC(C)=CCCC(C)CCOC=O` (stereo not drawn), the result was inactive.
With `O=C(O)c1ccccc1Nc1cc(Cl)ccc1C(=O)O`, the result was inactive.
As to `CC1(C)O[C@@H]2C[C@H]3[C@@H]4CCC5=CC(=O)CC[C@]5(C)[C@@]4(F)[C@@H](O)C[C@]3(C)[C@]2(C(=O)CCl)O1`, the outcome was inactive.
In the case of `CCOc1ccccc1N`, the result was inactive.
On to `Cc1cc2nc(N)sc2cc1C`, for which the compound was called inactive.
Same read-out and setting: for `C=CCCC=C` the value was “inactive”.
Still for that read-out and setting: as for `CCCCCCCCc1ccc(S(=O)(=O)O)cc1`, the entry is “inactive”.
Consider `CCCCOc1cc(C(=O)NCCN(CC)CC)c2ccccc2n1`, for which the compound was classed as inactive.
For the compound `CCCCC1CCC(=O)O1` (stereo not drawn), the compound was called inactive.
Take `O=Cc1ccc(O)c(O)c1O`: the compound was classed as inactive.
In the case of `O=CCCc1ccccc1`, the compound was called inactive.
Turning to `OCC(CBr)(CBr)CBr`, the outcome was inactive.
For the compound `CC(C)NC[C@@H](O)COc1cccc2ccccc12`, the call was inactive.
In the case of `CCCCCCn1c(=O)c2c(ncn2C)n(C)c1=O`, the result was inactive.
The same measure, in the same setting: for `COc1cc(Cl)ccc1Cl` the value was “inactive”.
On to `O=C1CCN(c2ccccc2)N1`, for which the compound was called inactive.
Turning to `COc1cc2c(cc1N)oc1ccccc12`, the outcome was inactive.
The same measure, in the same setting: for `COc1ccc(Nc2ccc(OC)cc2)cc1` the value was “inactive”.
